From PubChem BioAssay (Tox21) come the findings set out here.

Records with an inconclusive call do not appear. Entries that show only a call come without a potency. The source made the active and inactive calls. The call rests on the fitted dose curve.
Potency means the concentration at half of the fitted maximal effect.

A short description of this assay: qHTS assay to identify small molecule antagonists of the estrogen receptor alpha (ER-alpha) signaling pathway using the BG1 cell line (AID 743080).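 Further: BG1 cells stimulated with 17beta-estradiol alongside compound; nearly all actives have a fitted effect of over 25% in size.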 The conditions noted are these: BG1Luc4E2 ERE-luciferase antagonist mode, luminescence; series mostly up to 70.3 µM. An excerpt:
National Center for Advancing Translational Sciences [NCATS]
NIH Chemical Genomics Center [NCGC]
U.S. Environmental Protection Agency [EPA]
National Institutes of Environmental Health Sciences [NIEHS]
National Toxicology Program [NTP]
U.S. Food and Drug Administration [FDA]
Estrogen receptor (ER), a nuclear hormone receptor, plays an important role in development, metabolic homeostasis and reproduction. Endocrine disrupting chemicals (EDCs) and their interactions with steroid hormone receptors like ER causes disruption of normal endocrine function. Therefore, it is important to understand the effect of environmental chemicals on the ER signaling pathway. To identify ER antagonists, BG1-Luc-4E2 cell line (provided by Dr. Michael Denison from University of California) has been used to screen the Tox21 10K compound library. BG1Luc4E2 cell line endogenously expresses full-length ER-alpha and is stably transfected with a plasmid containing four estrogen responsive elements (ERE) upstream of a luciferase reporter gene.
Tox21 Assay Protocol Summary:
BG1-Luc-4E2 cells were cultured in phenol red free assay medium containing 10% charcoal stripped FBS for 5 days before the assay was performed. The cells were dispensed at 4,000 cells/4 uL of assay medium per well into white wall/solid-bottom 1536-well plates using a Multidrop Combi (ThermoFisher Scientific, Waltham, MA) dispenser. The assay plates were incubated at a 37C and 5% CO2 for 24 h, and then 23 nL of compounds dissolved in DMSO, positive controls or DMSO only was transferred to the assay plate using a Pintool station (Kalypsys, San Diego, CA), followed by addition of 1 uL of 17beta-estradiol in assay medium using a Flying Reagent Dispenser (Aurora Discovery, San Diego, CA). After the plates were incubated at 37 C and 5% CO2 for 21.5 h, 1 uL of CellTiter-Fluor reagent (Promega, Madison, WI) of measuring cytotoxicity was added using Flying Reagent Dispenser (FRD) to each well. The assay plates were incubated at 37 C and 5% CO2 for additional 30 min and the fluorescence intensity was quantified by a ViewLux plate reader (PerkinElmer, Shelton, CT). For measuring luciferase reporter gene activity, 4 uL of ONE-Glo reagent (Promega) was added to each plate using an FRD and luminescence was quantified by a ViewLux plate reader after 30 min incubation at room temperature.
On the technique in general: qHTS replaces the single test concentration by a dilution series.
Regarding `O=C(O)CC/C=C\CC[C@@H]1[C@@H](N2CCCCC2)[C@@H](O)C[C@@H]1OCc1ccc(-c2ccccc2)cc1`, the Potency entry was “inactive”.
For the compound `CC(CN(C)C)CN1c2ccccc2S(=O)(=O)c2ccccc21` (stereo not given), the Potency result is “inactive”.
The entry for `COCC(=O)Nc1cc(Sc2ccccc2)ccc1N=C(NC(=O)OC)NC(=O)OC` is “inactive”; for `CCCCCCCCCCCCCCCCCCOP(=O)([O-])OC1CC[N+](C)(C)CC1` it is “inactive”.
The same measure for `C[C@H](O)[C@H](O)[C@H]1CNc2nc(N)[nH]c(=O)c2N1`: “inactive”.
The same measure for `CC(C)(C)NC[C@H](O)COc1ccccc1C1CCCC1`: “inactive”; for `Nc1ccn(C[C@@H](CO)OCP(=O)(O)O)c(=O)n1`: “inactive”; for `CCCCCc1ccc(C)cc1O`: “inactive”.
Regarding `CCCCCCCCCCCC(=O)N(CCO)CCO`, the Potency entry was “inactive”.
As for `O=C(Cc1cccs1)N[C@@H]1C(=O)N2C(C(=O)[O-])=C(C[n+]3ccccc3)CS[C@H]12`, the Potency result is “inactive”.
With `O=C(OCc1ccccc1)c1cccnc1`, the Potency result was “inactive”.
The entry for `NC[C@@H]1O[C@H](O[C@H]2[C@@H](O)[C@H](O[C@@H]3[C@@H](O)[C@H](N)C[C@H](N)[C@H]3O[C@H]3O[C@H](CO)[C@@H](O)[C@H](O)[C@H]3N)O[C@@H]2CO)[C@H](N)[C@@H](O)[C@@H]1O` is “inactive”.
The figure for `CN1C(=O)CN2CCc3ccccc3C2c2cc(Cl)ccc21` (stereo not given) is 21.1 µM (active).
The same measure for `Cn1nnnc1SCC1=C(C(=O)O)N2C(=O)[C@@H](NC(=O)[C@H](O)c3ccccc3)[C@H]2SC1`: “inactive”; for `CCOC(=O)COc1ccc2c(C)c(CCN(CC)CC)c(=O)oc2c1`: “inactive”; for `CNCC(O)c1ccc(OC(=O)C(C)(C)C)c(OC(=O)C(C)(C)C)c1` (stereo not given): “inactive”.
`COC(=O)CCC(=O)CN`: the Potency result is “inactive”.
On to `C[C@@](Cc1ccc(O)c(O)c1)(NN)C(=O)O`, for which the Potency entry was “inactive”.
In the case of `CN1CCN(C2=Nc3ccccc3Cc3ccccc32)CC1`, the Potency entry is “inactive”.
The entry for `COc1ccc(C[C@@H](C)NC[C@H](O)c2ccc(O)c(NC=O)c2)cc1` is “inactive”; for `CCOc1ccc(N=C(C)Nc2ccc(OCC)cc2)cc1` it is “inactive”; for `O=S(=O)(O)CCCS(=O)(=O)O` it is “inactive”.
On to `CCCCCCCCCCCCCCCCCC(=O)[O][Al]`, for which the Potency entry was “inactive”.
The same measure for `CN(C)CCCN1c2ccccc2C(C)(C)c2ccccc21`: “inactive”.
The same measure for `O=S(=O)(O)Oc1ccc(C(c2ccc(OS(=O)(=O)O)cc2)c2ccccn2)cc1`: “inactive”; for `COc1cc([C@@H]2c3cc4c(cc3C(O[C@@H]3O[C@@H]5CO[C@@H](C)O[C@H]5[C@H](O)[C@H]3O)C3COC(=O)[C@@H]32)OCO4)cc(OC)c1OP(=O)(O)O` (stereo not given in full): “inactive”; for `CC(C)(C)c1ccc(CN2CCN(C(c3ccccc3)c3ccc(Cl)cc3)CC2)cc1` (stereo not given): “inactive”.
The entry for `CC(CC(c1ccccc1)c1ccccc1)NC(C)(C)C` (stereo not given) is “inactive”; for `[O]=[Bi][O]C(=O)[O][Bi]=[O]` it is “inactive”; for `O=C(O)c1cc(O)c2c(c1)[O][Bi][O]2` it is “inactive”.
On to `O=C(NCCNCC(O)COc1ccc(O)cc1)N1CCOCC1` (stereo not given), for which the Potency entry is “inactive”.
The entry for `CN1[C@@H]2CC[C@H]1CC(OC(c1ccccc1)c1ccccc1)C2` (stereo not given in full) is “inactive”.
The entry for `CCCCCCCCCCCCCCCC(=O)OCC(COC(=O)CCCCCCCCCCCCCCC)OC(=O)CCCCCCCCCCCCCCC` is “inactive”; for `NC[C@@H]1O[C@H](O[C@H]2[C@@H](O)[C@H](O[C@@H]3[C@@H](O)[C@H](N)C[C@H](N)[C@H]3O[C@H]3O[C@H](CN)[C@@H](O)[C@H](O)[C@H]3N)O[C@@H]2CO)[C@H](N)[C@@H](O)[C@@H]1O` it is “inactive”.
As to `CN(C(=O)CO)c1c(I)c(C(=O)NCC(O)CO)c(I)c(C(=O)NCC(O)CO)c1I` (stereo not given), the Potency entry is “inactive”.
Take `CC1C(=O)CC2C3(C)CCC2(C(C)C(=O)O)C(=O)C13` (stereo not given): the Potency result was “inactive”.
The entry for `O=C(OCCO)c1ccccc1O` is “inactive”.
In the case of `CCC(Oc1ccccc1)C(=O)N[C@@H]1C(=O)N2[C@@H]1SC(C)(C)[C@@H]2C(=O)O` (stereo not given in full), the Potency entry is “inactive”.
The entry for `O=C(O)COc1ccc(CCNS(=O)(=O)c2ccccc2)s1` is “inactive”.
The same measure for `O=C(Nc1ccc(/C=C/c2ccc(NC(=O)c3cc(S(=O)(=O)O)c4cccnc4c3O)cc2S(=O)(=O)O)c(S(=O)(=O)O)c1)c1cc(S(=O)(=O)O)c2cccnc2c1O`: “inactive”.
